Holding throughout (assay): NCI-60 one-dose screen, 48 h (100 = growth as untreated, 0 = no growth, -100 = all killed)
One test has as its system NCI-H23 lung. The following applies: 10 µM unless noted.
In the next test the test system is NCI-H226 lung. To be noted: 10 µM unless noted.
A further test concerns NCI-H322M lung. To be noted: 10 µM unless noted.
A further test concerns HOP-62 NSCLC. The following applies: 10 µM unless noted.
The next test has as its system NCI-H460 lung. To be noted: 10 µM unless noted.
The next test deals with HOP-92 NSCLC. The following applies: 10 µM unless noted.
The next test relates to NCI-H522 lung. To be noted: 10 µM unless noted.
For the next test, the system named is A549/ATCC NSCLC. The following applies: 10 µM unless noted.
The test system of a further test is 786-0 renal. To be noted: 10 µM unless noted.
The next test deals with COLO 205 colon. To be noted: 10 µM unless noted.
The test system of a further test is DU-145 prostate. To be noted: 10 µM unless noted.
The test system of another test is K-562 leukemia. The following applies: 10 µM unless noted.
The next test deals with MALME-3M melanoma. To be noted: 10 µM unless noted.
The next test has as its system MDA-MB-231 breast. The following applies: 10 µM unless noted.
The subject of another test is SF-268 CNS. The following applies: 10 µM unless noted.
The next test relates to SF-295 CNS. To be noted: 10 µM unless noted.
In the next test the test system is SF-539 CNS. To be noted: 10 µM unless noted.
Another test relates to UACC-257 melanoma. To be noted: 10 µM.
Another test concerns M14 melanoma. The following applies: 10 µM unless noted.
The next test deals with RXF 393 renal. To be noted: 10 µM unless noted.

Each structure is given as a SMILES string. About 83,000 compounds went through this panel and 20% of them were active in at least one assay; those are over-represented in the sample as a whole.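 The test compound was applied at a single concentration to cells in 96-well plates for 48 hours, and percent growth was recorded.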 Unmarked numbers belong to inactive results. Activity calls are given as the source filed them. The calls were made as follows: active = growth percent below 10; inactive = the rest.

With `N#C/C(=C\c1ccc(-c2ccc(F)cc2)o1)C(=O)Nc1ncc(Cc2ccc(Cl)cc2Cl)s1`, the growth in the test on NCI-H23 lung was -37.2% (active); in the test with NCI-H226 lung it was 69.3%; with NCI-H322M lung it was 13.8%; with HOP-62 NSCLC, -34.7% (active); in the test on NCI-H460 lung, -74.2% (active); in the test with HOP-92 NSCLC it was 36.7%. Also, the growth in the test on NCI-H522 lung was -8.78% (active); in the test on A549/ATCC NSCLC, -48% (active); in the test on 786-0 renal, -28.3% (active); with COLO 205 colon it was 66.8%; with DU-145 prostate it was -46.5% (active); in the test on K-562 leukemia it was 15.5%. Besides, the growth was -52.7% (active) in the test with MALME-3M melanoma; 20.1% in the test on MDA-MB-231 breast; 1.24% (active) in the test with SF-268 CNS; 3.15% (active) in the test with SF-295 CNS; -2.12% (active) in the test on SF-539 CNS; 84.1% with UACC-257 melanoma. Further, the growth in the test with M14 melanoma was 2.18% (active).

As for `CC[C@H](C)[C@H]1NC(=O)[C@@H]([C@H](O)C(C)C)NC(=O)[C@@H](C)N(C)C(=O)[C@H](C)N(C)C(=O)[C@H](CC(C)C)NC(=O)[C@H](CC(C)C)N(C)C(=O)[C@H](C)N(C)C1=O`, the growth in the test on NCI-H23 lung was -2.85% (active); in the test with NCI-H226 lung it was -6.15% (active); with NCI-H322M lung it was 5.75% (active); in the test with HOP-62 NSCLC, -13.3% (active); in the test with NCI-H460 lung, 1.46% (active); with HOP-92 NSCLC, -3.54% (active). Further, the growth in the test on NCI-H522 lung is 1.44% (active); with A549/ATCC NSCLC it was 0.788% (active); with 786-0 renal, 0.205% (active); in the test with COLO 205 colon, -8.56% (active); in the test on DU-145 prostate it was 1.83% (active); in the test with K-562 leukemia, 7.23% (active). The growth with MALME-3M melanoma is 3.72% (active); in the test on MDA-MB-231 breast it was 8.22% (active); in the test on RXF 393 renal, -17.8% (active); in the test on SF-268 CNS, 4.57% (active); in the test on SF-295 CNS, -4.82% (active); with SF-539 CNS, -12.6% (active). Further, the growth in the test with M14 melanoma was -18.2% (active).

With `CN1CCN(Cc2ccc(NC(=O)c3cncc(C#Cc4cnc5ccc(NC6CCOCC6)nn45)c3)cc2C(F)(F)F)CC1`, the growth in the test with NCI-H23 lung is -52.9% (active); in the test with NCI-H226 lung, -53.1% (active); with NCI-H322M lung, -20% (active); in the test on HOP-62 NSCLC, -0.603% (active); in the test on NCI-H460 lung, -81.4% (active); in the test with HOP-92 NSCLC it was -29.2% (active). The growth was -68.5% (active) in the test with NCI-H522 lung; -14.2% (active) with A549/ATCC NSCLC; -88.3% (active) with 786-0 renal; -90.6% (active) in the test on COLO 205 colon; -95.2% (active) in the test with DU-145 prostate; -12.8% (active) with K-562 leukemia. The growth in the test on MALME-3M melanoma was -86.5% (active); in the test with MDA-MB-231 breast it was -71.9% (active); in the test with RXF 393 renal it was -93.8% (active); in the test with SF-268 CNS, -47.5% (active); in the test on SF-295 CNS, -85.2% (active); with SF-539 CNS, -92.1% (active). Besides, the growth with UACC-257 melanoma was -13.9% (active); in the test with M14 melanoma, -97.2% (active).

Regarding `C/C(=N/Nc1nc(N/N=C(/C)c2ccc([N+](=O)[O-])cc2)nc(N2CCOCC2)n1)c1ccc([N+](=O)[O-])cc1`, the growth in the test with NCI-H23 lung was 57.9%; in the test on NCI-H226 lung, 41.9%; in the test with NCI-H322M lung, 86.7%; in the test on HOP-62 NSCLC, 86.2%; in the test on NCI-H460 lung, 78.1%; with HOP-92 NSCLC, 64.1%. Also, the growth was 61.7% in the test on NCI-H522 lung; 73.9% in the test on A549/ATCC NSCLC; 66.9% with 786-0 renal; 94.8% in the test on COLO 205 colon; 81% with DU-145 prostate; 79.7% in the test on K-562 leukemia. Besides, the growth is 69.4% in the test on MALME-3M melanoma; 43.5% with MDA-MB-231 breast; 69.2% in the test on RXF 393 renal; 96% with SF-268 CNS; 66.5% in the test on SF-295 CNS; 15.5% in the test on SF-539 CNS. Besides, the growth is 99.2% with UACC-257 melanoma and 74.5% with M14 melanoma.

Take `O=c1[nH]c2cc(Cl)ccc2n1C1CCN(c2ccc3nnc(Cl)n3n2)CC1`: the growth with NCI-H23 lung is 91%; in the test with NCI-H226 lung, 87.4%; with NCI-H322M lung, 87.7%; in the test on HOP-62 NSCLC, 95.4%; in the test with NCI-H460 lung it was 100%; in the test on HOP-92 NSCLC it was 103%. Besides, the growth in the test with NCI-H522 lung is 87.2%; in the test with A549/ATCC NSCLC, 88.3%; in the test on 786-0 renal, 97.3%; with COLO 205 colon, 107%; in the test on DU-145 prostate, 99.8%; in the test on K-562 leukemia it was 81.4%. For the same compound, the growth was 104% in the test on MALME-3M melanoma; 95.6% in the test on MDA-MB-231 breast; 83.7% in the test with RXF 393 renal; 92.5% with SF-268 CNS; 87.5% in the test with SF-295 CNS; 91% with SF-539 CNS. Besides, the growth in the test on UACC-257 melanoma is 95.9%; in the test with M14 melanoma it was 98.1%.

Consider `CC1=CC(=O)CC(C)(C)[C@@]1(O)/C=C/C(C)=C\C(=O)O`, for which the growth is -29.3% (active) in the test on NCI-H23 lung; -46.5% (active) in the test with NCI-H226 lung; -11.3% (active) with NCI-H322M lung; -41.6% (active) in the test on HOP-62 NSCLC; -6.19% (active) with NCI-H460 lung; -14.6% (active) in the test with HOP-92 NSCLC. The growth was -41.6% (active) in the test with NCI-H522 lung; -27.6% (active) in the test with A549/ATCC NSCLC; -43.2% (active) in the test with 786-0 renal; -57.6% (active) in the test with COLO 205 colon; -21.8% (active) in the test on DU-145 prostate; 0.164% (active) with K-562 leukemia. The growth with MALME-3M melanoma is -57.5% (active); in the test on MDA-MB-231 breast it was -18% (active); with RXF 393 renal, -64.2% (active); in the test with SF-268 CNS it was -5.99% (active); with SF-295 CNS, -38.7% (active); with SF-539 CNS, -46.5% (active). For the same compound, the growth with M14 melanoma was -77.3% (active).

With `CC(=O)NC(C)(C)C(=O)N1CCC[C@H]1C(=O)NC(C)(C)C(=O)N[C@@H](C)C(=O)NC(C)(C)C(=O)NC(C)(C)C(=O)N[C@@H](CCC(N)=O)C(=O)NC(C)(C)C(=O)N[C@H](C(=O)NC(C)(C)C(=O)NCC(=O)N[C@@H](CC(C)C)C(=O)NC(C)(C)C(=O)N1CCC[C@H]1C(=O)N[C@H](C(=O)NC(C)(C)C(=O)NC(C)(C)C(=O)N[C@@H](CCC(N)=O)C(=O)N[C@@H](CCC(N)=O)C(=O)N[C@H](CO)Cc1ccccc1)C(C)C)C(C)C`, the growth was 21.1% [4.25 µM] with NCI-H23 lung; 29.8% [4.25 µM] with NCI-H226 lung; 71.1% [4.25 µM] with NCI-H322M lung; 41% [4.25 µM] in the test with HOP-62 NSCLC; 29.9% [4.25 µM] in the test with NCI-H460 lung; -10.1% [4.25 µM] (active) with HOP-92 NSCLC. Moreover, the growth in the test on NCI-H522 lung was 10.6% [4.25 µM]; with A549/ATCC NSCLC it was 26.7% [4.25 µM]; in the test with 786-0 renal, 80.5% [4.25 µM]; with COLO 205 colon it was -25.1% [4.25 µM] (active); with DU-145 prostate, 43.5% [4.25 µM]; in the test on K-562 leukemia it was 22.2% [4.25 µM]. Also, the growth with MALME-3M melanoma is -10.6% [4.25 µM] (active); in the test with MDA-MB-231 breast it was 36.5% [4.25 µM]; in the test with RXF 393 renal it was 18% [4.25 µM]; with SF-268 CNS it was 32.9% [4.25 µM]; with SF-295 CNS, 22.2% [4.25 µM]; in the test with SF-539 CNS, 24.5% [4.25 µM]. For the same compound, the growth in the test on M14 melanoma was 51.3% [4.25 µM].

(Values after PubChem BioAssay (NCI).)
